MLL AF4-AF9 inh: inhibitors of human MLL-AF4/AF9 interaction; hit rate 0.47% among 350,000; inhibition, % at 10 µM; AlphaScreen, biotin-AF4 peptide binding to FLAG-AF9; AID 651704; P42568;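 active = every replicate reaching a set inhibition limit, whatever the replicate mean, cut at about 25% in these data; inconclusive = mean inhibition reaches that limit but some replicates miss it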;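 note: 0% = plate neutral control median and 100% = total signal loss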
Target sequence (P42568 whole entry, looked up): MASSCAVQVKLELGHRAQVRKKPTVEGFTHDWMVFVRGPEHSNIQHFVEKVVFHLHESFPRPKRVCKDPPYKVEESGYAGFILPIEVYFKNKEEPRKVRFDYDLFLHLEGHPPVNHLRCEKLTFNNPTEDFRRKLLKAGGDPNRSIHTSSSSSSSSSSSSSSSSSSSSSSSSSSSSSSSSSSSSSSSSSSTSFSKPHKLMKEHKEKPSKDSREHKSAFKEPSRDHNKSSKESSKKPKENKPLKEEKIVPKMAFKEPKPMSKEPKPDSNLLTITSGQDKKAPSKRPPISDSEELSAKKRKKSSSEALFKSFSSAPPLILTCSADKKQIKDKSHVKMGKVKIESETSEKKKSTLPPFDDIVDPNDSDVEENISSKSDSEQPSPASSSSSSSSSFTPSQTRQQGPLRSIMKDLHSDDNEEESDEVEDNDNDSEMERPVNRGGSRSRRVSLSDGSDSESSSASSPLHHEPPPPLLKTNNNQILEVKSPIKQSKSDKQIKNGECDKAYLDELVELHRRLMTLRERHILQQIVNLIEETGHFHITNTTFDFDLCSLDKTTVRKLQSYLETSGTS
NSD2 inh: NSD2 (human) methyltransferase inhibition | NSD2 peptide methylation, AlphaScreen, 120 min | O96028 | inhibition, % at 12.5 µM | hit rate 0.54% among 310,000; in the data active = inhibition above about 50%
RAD52 inh: blocks human RAD52 DNA annealing. P43351. recombinant RAD52 DNA annealing, FRET fluorescence. inhibition, % at 18.7 µM. hit rate 0.46% among 360,000. AID 651710;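 active = every replicate showing at least 50% inhibition; inconclusive = mean inhibition at least 50% but not in every replicate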
rRNA inh HTS: selective bacterial rRNA inhibition in E. coli. GFP signal change (wild-type ribosome), % (test concentration not listed). E. coli WT GFP vs humanized-ribosome RFP mutants, fluorescence, 24 h; active compounds read low; DMSO median 0, no signal -100. hit rate 1.6% among 350,000;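 active = significant combined selectivity score with lowered wild-type GFP, culture density cut under 30%, mutant RFP and density less affected; inactive = any of these conditions unmet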
Casp6 inh: caspase-6 (human) enzyme inhibition | purified caspase-6, Z-VEID-R110 cleavage fluorescence | AID 686996 | inhibition, % at 12.5 µM | hit rate 0.53% among 350,000;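 active = mean inhibition across replicates at least about 35%, with every replicate also reaching that limit, limit read from the data; inconclusive = only one of the two criteria met; inactive = neither criterion met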;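 note: 0% = median of neutral control wells and 100% = no fluorescence left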
HepG2 tox: cytotoxic compounds in HepG2 cells; shares compounds with rRNA inh HTS; HepG2 viability, ATP luminescence, 72 h; activity change, negative = cytotoxicity, unspecified at 26 µM; 30 tested, under 10 active; AID 743480;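 active = compounds whose fitted half-maximal signal-loss concentration is at most twice their highest valid dose; inconclusive = flat curve with 30 to 70% signal loss, or poor fit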
AID977621: wild-type E. coli growth inhibition versus H69 humanized strain – H69 mutant RFP, wild-type GFP, cherry-pick, dose response | shares compounds with rRNA inh HTS | fluorescence, 24 h | activity change, negative = inhibition at 50 µM | 1,900 tested, under 10 active;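 active = Wild-type ribosome reporter drop at least double the humanized mutant ribosome reporter drop, growth loss under a set limit; inconclusive = no clear call, values can overlap the other calls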;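 note: wild-type GFP and H69 mutant RFP strains grown together 50/50 in each well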
AID977628: E. coli growth inhibition, wild-type GFP versus h24 humanized RFP strain, dose response, h24 mutant RFP vs wild-type GFP, cherry-pick; AID 977628; activity change, negative = inhibition at 50 µM; shares compounds with rRNA inh HTS; E. coli WT GFP strain growth, fluorescence, 24 h; 1,900 tested, under 10 active;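 active = compound lowering the normal-ribosome reporter at least twice as much as the humanized-ribosome reporter, growth loss under a set limit; inconclusive = no clear call, values can overlap the other calls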;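 note: wild-type GFP and h24 humanized RFP strains co-cultured 1 to 1 per well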
* = called active by the depositor; ! = not active in a repeat. The list is not random: actives were taken first. Their share in the collection is about 2.5%.

How did COc1ccc(-n2cc(-c3ccccc3)c3c(N4CCOCC4)ncnc32)cc1 do in these assays?
MLL AF4-AF9 inh: 4; NSD2 inh: 0; RAD52 inh: -8; rRNA inh HTS: -29*; HepG2 tox: 15; AID977628: inconclusive

How did COc1ccc2sc(N3C(=O)CC(Cc4cccc(C)c4)C3=O)nc2c1 (centres undefined) do in these assays?
MLL AF4-AF9 inh: 2; NSD2 inh: 1; RAD52 inh: 6; rRNA inh HTS: -33*; Casp6 inh: -3; AID977628: inconclusive

Results for CCn1cc(CCC(=O)NCCc2ccccc2)c2ccccc21 ?
MLL AF4-AF9 inh: 2; NSD2 inh: -2; RAD52 inh: -15; rRNA inh HTS: -19*; Casp6 inh: 3; AID977621: -8; AID977628: inconclusive

What do the screens show for `C/C=C/c1ccccc1[C@H]1[C@H](C#N)N(C(C)=O)[C@H]1CO`?
MLL AF4-AF9 inh: 0; RAD52 inh: 2; rRNA inh HTS: 3; Casp6 inh: -1

How did CCOC(=O)N1CCN(S(=O)(=O)c2ccc(C(=O)N(CCN(C)C)c3nc4c(C)cccc4s3)cc2)CC1 do in these assays?
MLL AF4-AF9 inh: 2; NSD2 inh: 0; RAD52 inh: -2; rRNA inh HTS: 5; Casp6 inh: -4

Results for COc1ccccc1-c1ccc(SCC(=O)NCc2ccc3c(c2)OCO3)nn1 ?
MLL AF4-AF9 inh: 0; NSD2 inh: 2; RAD52 inh: -23; rRNA inh HTS: -25; Casp6 inh: -3

What do the screens show for `COc1ccc(OCC(O)CNS(=O)(=O)c2cccc(Cl)c2)cc1` (centres undefined)?
MLL AF4-AF9 inh: -13; NSD2 inh: 0; RAD52 inh: -9; rRNA inh HTS: -21*; Casp6 inh: 0; AID977621: -3.7; AID977628: -4.2

How did C/C=C/c1ccc([C@H]2[C@@H](CO)N(CC3CCOCC3)C23CN(S(=O)(=O)CC)C3)cc1 do in these assays?
MLL AF4-AF9 inh: 1; RAD52 inh: -31; rRNA inh HTS: -1; Casp6 inh: -3

How did COc1cccc(NC(=O)N[C@@H]2CC[C@H](CC(=O)NCc3ccncn3)O[C@@H]2CO)c1 do in these assays?
MLL AF4-AF9 inh: 3; RAD52 inh: 4; rRNA inh HTS: 2; Casp6 inh: 3

What do the screens show for `CSc1nc(N)nc(SC2C=CCCC2)c1C#N` (centres undefined)?
MLL AF4-AF9 inh: 2; NSD2 inh: -1; RAD52 inh: -5; rRNA inh HTS: -24*; Casp6 inh: 2; HepG2 tox: 23; AID977628: inconclusive

How did C[C@H](CO)N1C[C@H](C)[C@H](CN(C)Cc2ccc(-c3ccccc3)cc2)OCc2cnnn2CCCC1=O do in these assays?
MLL AF4-AF9 inh: 4; RAD52 inh: 1; rRNA inh HTS: -5; Casp6 inh: 1

What do the screens show for `COc1ccc(-c2noc(CN3CCN(c4ccccc4)CC3)n2)cc1`?
MLL AF4-AF9 inh: 0; RAD52 inh: -20; rRNA inh HTS: -5; Casp6 inh: -2

How did O=C1c2ccccc2C(c2nnnn2Cc2ccccc2)N1Cc1cccc(F)c1 (centres undefined) do in these assays?
MLL AF4-AF9 inh: -1; RAD52 inh: -7; rRNA inh HTS: -23*!; Casp6 inh: 3; AID977621: -4.9; AID977628: -5.4

Results for CCOCCCNC(=O)C(NC(=O)c1ccccc1O)c1ccc(C)cc1 (centres undefined) ?
MLL AF4-AF9 inh: 0; NSD2 inh: -2; RAD52 inh: -4; rRNA inh HTS: -19*; Casp6 inh: 0; AID977621: -6.3; AID977628: -2.6

How did Cc1ccc(C(=O)c2ccccc2C(=O)OCC(=O)NC(C)(C)C)cc1 do in these assays?
MLL AF4-AF9 inh: -3; RAD52 inh: -12; rRNA inh HTS: -20*; Casp6 inh: -5; AID977621: -22

Results for CN(C)CCCN(C(=O)CCSc1ccccc1)c1nc2cc3c(cc2s1)OCO3 ?
MLL AF4-AF9 inh: inconclusive; RAD52 inh: 46; rRNA inh HTS: -31*; Casp6 inh: -10; AID977621: -5.2; AID977628: -3.8

How did CNC[C@H]1OCCCC[C@@H](C)Oc2ccc(NS(=O)(=O)c3ccc(OC)cc3)cc2C(=O)N([C@H](C)CO)C[C@@H]1C do in these assays?
MLL AF4-AF9 inh: -9; RAD52 inh: 13; rRNA inh HTS: 2; Casp6 inh: 0

How did CC(=O)c1cccc(NC(=O)C2C3C=CC(C3)C2C(=O)O)c1 (centres undefined) do in these assays?
MLL AF4-AF9 inh: -3; NSD2 inh: -3; RAD52 inh: -4; rRNA inh HTS: 13; Casp6 inh: 0

Results for CCCNC(=O)N1CC2(CCN(C(=O)C3CCCCC3)CC2)c2c([nH]c3cc(OC)ccc23)[C@H]1CO ?
MLL AF4-AF9 inh: -2; rRNA inh HTS: -6

Results for COCC(=O)N1CC2(CCN(Cc3nccs3)CC2)c2c(n(C)c3cc(OC)ccc23)[C@@H]1CO ?
MLL AF4-AF9 inh: -2; RAD52 inh: 4; rRNA inh HTS: -3; Casp6 inh: -2

Results for COC(=O)c1sccc1NC(=O)Cn1nnc(-c2ccccc2C)n1 ?
MLL AF4-AF9 inh: -5; NSD2 inh: -6; RAD52 inh: -17; rRNA inh HTS: -30*; Casp6 inh: 1; AID977621: -12

What do the screens show for `NC(=O)c1ccsc1NC(=O)COC(=O)CSc1ccc(Cl)cc1`?
MLL AF4-AF9 inh: -1; NSD2 inh: -2; RAD52 inh: -44; rRNA inh HTS: -21*; Casp6 inh: 2; AID977628: inconclusive

Results for COc1ccc(N(CCC(=O)O)S(=O)(=O)c2ccc(C)cc2C)cc1 ?
MLL AF4-AF9 inh: 1; NSD2 inh: -2; RAD52 inh: -16; rRNA inh HTS: -17*; Casp6 inh: 2; AID977621: 3.8; AID977628: -9.3

What do the screens show for `CO[C@@H]1CN(C)C(=O)c2ccc(NC(=O)Cc3ccccc3)cc2OC[C@@H](C)N(CCc2ccccc2)C[C@H]1C`?
MLL AF4-AF9 inh: 3; RAD52 inh: 18; rRNA inh HTS: -2; Casp6 inh: 1

Assay outcomes: PubChem, Broad Institute
